Test results: PubChem BioAssay AID1347048 (National Center for Advancing Translational Sciences (NCATS), 2019)
About 1,200 (1.6%) of roughly 76,000 compounds were called active. Inconclusive results (about 4%) are left out. The call rests on the fitted dose curve. The entries come from a sample that favours actives as a whole.

target: Atrial natriuretic peptide receptor 1 (Homo sapiens) (UniProt P16066); experiment: Natriuretic polypeptide receptor (hNpr1) antagonism - Primary qHTS; settings: HEK293 hNpr1 GloSensor cGMP, ANP-stimulated luminescence; series mostly up to 46.3 µM; activity change, negative = inhibition: at the top concentration; further: nearly all actives have a fitted effect of over 60% in size
Sequence (P16066 whole entry, looked up): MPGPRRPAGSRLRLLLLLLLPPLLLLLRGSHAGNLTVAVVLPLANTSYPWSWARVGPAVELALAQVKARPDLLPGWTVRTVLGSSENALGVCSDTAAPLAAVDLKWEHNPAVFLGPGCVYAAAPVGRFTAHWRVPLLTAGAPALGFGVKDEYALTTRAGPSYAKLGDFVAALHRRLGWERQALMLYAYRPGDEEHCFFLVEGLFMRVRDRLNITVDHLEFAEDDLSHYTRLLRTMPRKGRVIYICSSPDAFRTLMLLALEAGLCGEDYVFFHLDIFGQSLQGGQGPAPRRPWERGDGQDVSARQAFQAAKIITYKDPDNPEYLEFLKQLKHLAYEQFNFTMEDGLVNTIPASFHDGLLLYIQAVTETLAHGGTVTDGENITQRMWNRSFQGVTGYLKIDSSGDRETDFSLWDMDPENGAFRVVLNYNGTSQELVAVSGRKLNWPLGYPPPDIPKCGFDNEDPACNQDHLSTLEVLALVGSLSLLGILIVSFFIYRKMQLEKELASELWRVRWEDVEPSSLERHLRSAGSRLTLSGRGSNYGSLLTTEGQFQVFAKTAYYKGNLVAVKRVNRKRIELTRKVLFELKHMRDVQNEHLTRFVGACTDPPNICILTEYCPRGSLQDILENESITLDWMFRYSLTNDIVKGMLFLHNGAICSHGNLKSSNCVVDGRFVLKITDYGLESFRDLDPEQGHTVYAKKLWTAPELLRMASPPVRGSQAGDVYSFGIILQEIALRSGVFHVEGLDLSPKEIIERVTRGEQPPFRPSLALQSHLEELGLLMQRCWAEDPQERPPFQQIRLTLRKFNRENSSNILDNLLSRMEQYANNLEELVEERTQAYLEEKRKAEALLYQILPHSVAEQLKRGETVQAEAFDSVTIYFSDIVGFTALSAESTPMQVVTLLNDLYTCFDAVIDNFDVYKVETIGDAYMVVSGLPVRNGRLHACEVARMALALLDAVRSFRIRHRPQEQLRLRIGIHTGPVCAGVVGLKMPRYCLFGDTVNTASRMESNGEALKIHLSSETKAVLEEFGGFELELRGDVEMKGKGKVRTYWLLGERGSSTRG
Summary of the method: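 HEK293 cells stably expressing human Npr1 and cGMP GloSensor pGS-40F, loaded 2 h with 2% GloSensor reagent, given compound 30 min at room temperature. Luminescence read before and 20 min after 0.1 nM hNppA.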
On the % scale 0 is the no-effect control and ±100 the full control effect; potency means the concentration at half of the fitted maximal effect.

Activity change, negative = inhibition, inactive:
O=C1CCCCCN1C1CCN(Cc2ccc(C(F)(F)F)cc2)CC1 -16.4%
CC(C)c1cc(C2CCCN2CCC(=O)Nc2ccc(C(N)=O)cc2)no1 (stereo unspecified) -2.82%
O=C(NCC1CC1)C1Cn2cccc2C(=O)N1Cc1cccnc1 (stereo unspecified) 2.95%
O=c1[nH]c(C2CCN(Cc3ccccc3)CC2)nc2ccc(F)cc12 1.49% [at 70.6 µM]
CC(C)N1Cc2cc(C(=O)Nc3cccc4c3CCCC4)sc2C1 -13.9%
CCCC(C)C(=O)N1CCCN(C)c2ccccc21 (stereo unspecified) -13.8%
O=C(C[C@@H]1CCNC[C@@H]1Cc1cc(CC2CCCCC2)on1)N1CCOCC1 -1% [at 70.6 µM]
COc1ccc2nc([C@H]3CCN(Cc4ccc(NC(C)=O)cc4)C3)[nH]c2c1 -1.71% [at 70.6 µM]
Cc1cccc(CN2CCCCCCNC(=O)[C@@H]3CCC[C@@H]32)c1 -14%
COc1cccc(C(=O)N2CCC(Cc3nc(-c4cnccn4)no3)CC2)c1 5.25%
Cc1noc(C)c1C(=O)N1CCCC(CCc2ccc(F)cc2F)C1 (stereo unspecified) -5.53%
COc1ccccc1-c1cc(-c2cn[nH]c2)c2cncn2c1 -9.24% [at 70.6 µM]
CC1(COCC2CC2)COc2ccc(C(=O)NCc3cccnc3)cc2N1 (stereo unspecified) -4.53% [at 70.6 µM]
CC(=O)N1CCC(N2C[C@H](O)C[C@H]2C(=O)NC2CCCCC2)CC1 3.14%
COc1ccc(-c2cc(N3CCN(C(=O)c4ccncc4)CC3)n[nH]2)cc1 -0.727%
COc1ccc(C2Cn3nnc(C(=O)N4CCC(C(=O)NCc5ccc(C)cc5)CC4)c3CO2)cc1 (stereo unspecified) -10.2%
COc1cccn(CC(=O)N(C)Cc2csc(C(C)C)n2)c1=O -4.01%
CCOCCOc1cccc(C(=O)N2CCC3(CCOCC3)CC2)c1 -1.4%
O=C([C@H]1CCC[C@H](O)C1)N(CCC1=CCCCC1)Cc1ccccc1 0.789%
Cn1cnc(S(=O)(=O)N2CCCC(Cc3noc(-c4cnccn4)n3)C2)c1 (stereo unspecified) -0.0449%
CCn1c(C2CCCNC2)nn(Cc2noc(-c3ccc(C)cc3)n2)c1=O (stereo unspecified) 3.51%
c1ccc(-c2noc(-c3ccccc3OC3CCNC3)n2)cc1 (stereo unspecified) -13.3%
COc1ccc(-c2cc(N3CCCN(C(=O)c4ccc(C)cc4)CC3)n[nH]2)cc1 3.59%
COc1ccc(CNC(=O)c2cc3c(s2)CN(C2CC2)C3)cc1OC -7.63%
CC(C)(C)C(=O)N1CC[C@@H](CC(=O)O)[C@@H](CCN2CCN(c3cccc(C(F)(F)F)c3)CC2)C1 5.62%
CC(C)(C)CC(=O)N1CC[C@H](NC(=O)Nc2ccc(F)cc2F)[C@H]1C(=O)N[C@H](Cc1ccccc1)C(N)=O 7.93%
COc1cccc(CN2Cc3nc(-c4cc(F)cc(F)c4)ccc3OCC2=O)c1 -10% [at 70.6 µM]
O=C(c1ccoc1)N1CC(Oc2ccc(-c3nc(-c4ccccc4)no3)cc2)C1 -2.34%
COCc1ccc2c(c1)c(OC(C)(C)C(=O)N1CCN(C)CC1)nn2Cc1cccnc1 2.14% [at 70.6 µM]
O=C(Nc1cccnc1)c1ccc2c(c1)OCCN(c1ccccc1)C2 -21.2% [at 70.6 µM]
Cc1ccccc1CC(=O)N1CCC[C@H]1c1nc(-c2ccccc2Cl)no1 -12.8%
COCCN1CC(CO)C2(CCN(Cc3ccc(F)c(Cl)c3)CC2)C1 (stereo unspecified) -21.1%
O=c1[nH]c(C2CCN(Cc3ccc(F)cc3)CC2)nn1Cc1ccccc1 -2.72%
O=C(Cc1ccc(F)cc1)N1CCCC(c2nn(-c3ccc(Cl)cc3)c(=O)[nH]2)C1 (stereo unspecified) 8.11%
COc1ccc(OCC2(C)COc3ccc(C(=O)NC4CCOCC4)cc3N2)cc1 (stereo unspecified) -9.27% [at 70.6 µM]
O=C(C1CC1)N1CCCC(c2noc(COc3ccccc3F)n2)C1 (stereo unspecified) 2.7%
C=C(C)CN(CC)C(=O)c1c(C)oc2c1CN(Cc1cccc(F)c1)CC2 0.0659%
CN(C)c1cccc(-c2cn(C)c(=O)n3cc(COc4ccc(Cl)cc4)nc23)c1 -2.64% [at 70.6 µM]
COCCCNC(=O)c1ccc2c(c1)n(Cc1cccc(OC)c1)c(=O)c1ccnn12 -5.71%
Cc1ncsc1C(=O)N1CCc2c(n(Cc3ccccc3)n(-c3ccccc3)c2=O)C1 1.6% [at 70.6 µM]
COc1cccc(N2CC3(COCC2=O)CN(c2ccc(C(F)(F)F)cn2)C3)n1 -16.6% [at 70.6 µM]
O=C(Nc1ccccc1)O[C@@H]1CO[C@H]2[C@@H]1OC[C@@H]2NS(=O)(=O)c1cccc2cccnc12 -9.3%
CN(C)Cc1nnc(C2CC(NC(=O)c3cn4cccnc4n3)C2)n1C (stereo unspecified) 9.29%
COc1ccc(-c2cc(CC3(NCc4cccc(OC)c4)COC3)no2)cc1 -0.189% [at 70.6 µM]
COc1ccc(-c2cn3c(n2)CO[C@@H](CNCc2ccc(F)c(F)c2)C3)cc1 -22.7% [at 70.6 µM]
CCCN1CC(Oc2ccc(-c3noc(C4CC4)n3)cc2)C1 -2.63%
CN1CCCC2(CCN(C(=O)c3cccc(N4CCCC4=O)c3)C2)C1=O (stereo unspecified) 13.1%
O=C(NC1CCCCC1)N1CCCCCC1c1nc(-c2cccnc2)no1 (stereo unspecified) -4.2%
Cc1ccc2c(c1)nc1n2[C@@H](CNC(=O)c2ccccc2)COC1 4.31% [at 70.6 µM]
OCC1(CN2CCCC2)CCN(Cc2cccc(Cn3cccn3)c2)CC1 -1.59%
Cc1cccc(-c2cc(C3CCN(S(=O)(=O)c4ccc(C#N)cc4)CC3)[nH]n2)c1 -19.8%
O=C(Cc1ccc(F)cc1)N1CCC2(CC1)NC(=O)N(c1ccccc1)N2 -1.52%
COC(=O)c1c(NC(C)=O)c2cc(NC3CCCCCC3)cnc2n1CC1CCCO1 (stereo unspecified) 3.1%
O=C(Nc1ccc(-c2nnc3n2CCCC3)cc1)c1ccsc1 -1.56%
COCC1CN(C2CCC2)CC12CCN(C(=O)CCc1ccccc1)CC2 (stereo unspecified) -29.6%
COc1ccc(Cl)cc1-c1ccc2c(c1)C(=O)N1CCN(C(C)=O)C[C@@H]1C(=O)N2 -0.72% [at 70.6 µM]
Cc1c(Cl)c(C(=O)N2C[C@@H](CN3CCCN(C)CC3)[C@@H](CO)C2)nn1C 2.36%
CC(C)CCNC(=O)CCN(CC(C)C)C(=O)c1ccoc1 -1.04%
O=C(NC(C(=O)N1CCCCC1)C1CCN(C(=O)c2ccc(Cl)cc2)CC1)c1ccccc1 (stereo unspecified) -7.36%
Cc1cnc(CC2CCN(C(=O)c3cccc4[nH]ccc34)CC2)n1CC1CC1 -1.32%
CC(C)CCN1CCC2(CC1)C(=O)NCN2Cc1ccc(Cl)cc1 12.2%
O=C(C1CC1)N1CCC2(CC1)C(=O)NCN2Cc1ccc(Cl)cc1 6.52%
COCC(=O)NC[C@H]1O[C@@H](CO)[C@@H](O)[C@H]1N1CCN(c2ccc(F)cc2)CC1 5.93%
CC(=O)NC1(C)CCN(Cc2cnc(-c3ccc4c(ccn4C)c3)s2)CC1 -6.52% [at 70.6 µM]
COc1ccc(C(=O)N2CCC3(CC2)OC(=O)N(CC2CC2)C3(C)c2cccnc2)cn1 (stereo unspecified) -5.47% [at 70.6 µM]
COc1ccc(CN2CCN(c3noc(C(C)C)n3)CC2CCO)cc1C (stereo unspecified) -1.23%
O=C(C1CCCC1)N1CCC2(CCCCO2)CC1 3.39%
O=C(NCC1CC1)c1nc2c(o1)CCN(CCc1ccccc1)CC2 -0.0689% [at 70.6 µM]
O=C(c1nc2c(o1)CCN(Cc1ccccc1F)CC2)N1CCOCC1 -0.8% [at 70.6 µM]
CCOc1ccccc1C(=O)N1CCC(c2n[nH]c(=O)n2-c2ccc(C)cc2)CC1 -2.74%
Cc1ccoc1C(=O)N1CCC(C2CCN(Cc3cccc(F)c3F)CC2)C1 (stereo unspecified) -16%
COc1ccc(C)cc1NC(=O)Cn1nc2n(c1=O)CCCC2 -1.49%
COc1ccc(C(=O)Nc2cccc(-c3nnc4n3CCCC4)c2)cc1 2.9%
COCC(=O)NC[C@H]1CCN(Cc2cn(C)c3ccccc23)C[C@H]1N(C)C 6.61%
Cc1cc(C)c(CNC(=O)c2nc(-c3cccc(CO)c3)cc3c2ccn3C)c(=O)[nH]1 5.49% [at 70.6 µM]
CN(C)c1cccc(-c2cnc(Nc3cnccn3)c3c2CCO3)c1 -2.41% [at 70.6 µM]
Cc1ccc(C2=NC3(CCN(C(=O)c4ccc(C#N)cc4)CC3)ON2)cc1 -0.929%
Cc1ccc(C2Cn3nnc(C(=O)N4CCN(C(=O)COc5cccc(C)c5)CC4)c3CO2)cc1 (stereo unspecified) 4.44%
O=C(c1ccoc1)N1CCN(C(=O)c2nnn3c2COC(c2ccc(Cl)cc2)C3)CC1 (stereo unspecified) -24.7%
CC(=O)N1CCCC(c2nn(-c3ccccc3)c(=O)[nH]2)C1 (stereo unspecified) -9.12% [at 70.6 µM]
O=C(c1ccncc1)N1CCC(Oc2ccccc2)C1 (stereo unspecified) 0%

Potency, active:
Cc1noc(C)c1-c1cnc2[nH]cc(CC(=O)N3CCOCC3)c2c1 22.4 µM
Cc1cc(N2CCCC(Cn3cc(Cc4ccccc4)nn3)C2)nc(N)n1 (stereo unspecified) 7.94 µM
CC1(C(=O)NCc2ccc3c(c2)OCO3)CCc2cnc(NCc3ccccc3)nc21 (stereo unspecified) 35.5 µM
O=C(Cc1c[nH]c2ncc(-c3ccccc3F)cc12)N1CCOCC1 25.1 µM
CCNc1cc(N2CCC(CCC(=O)N3CCc4ccccc4C3)CC2)ncn1 11.2 µM
O=C1c2cnc(-c3ccc(Cl)cc3)nc2OCCN1Cc1ccccc1 31.6 µM
O=C(c1cc(F)ccc1Cl)N1CCN(c2cc(-c3ccc(F)cc3)[nH]n2)CC1 17.8 µM
Cc1cccc(C(=O)N2CCC(Oc3ccc(-c4noc(C(C)C)n4)cc3)C2)c1 (stereo unspecified) 11.2 µM
C1CCC(COCCc2noc(C3CNC3)n2)C1 12.6 µM
O=C(c1cccc(O)c1)N1CCNc2cnc(Nc3cccc(F)c3)nc2C1 22.4 µM
CN(C)c1cccc(-c2cnc(Nc3ccc(N4CCOCC4)cc3)c3c2CCO3)c1 25.1 µM
CC1=NS(=O)(=O)N(C)C=C1C(=O)OCc1nc(-c2ccc(C)cc2)no1 10 µM
COc1ccc(-c2noc(CC3CCN(C(=O)CC4CCCCC4)CC3)n2)cc1 6.31 µM
CC(=O)NC1(C)CN(Cc2ccc(-c3ccc4c(ccn4C)c3)s2)C1 8.91 µM
O=C(c1ccc(F)cc1Cl)N1CCC(n2cc(-c3nc(-c4ccccc4)no3)nn2)C1 (stereo unspecified) 3.98 µM
COc1cccc(-c2noc(CC3CCN(C(=O)c4ccc(F)cc4)CC3)n2)c1 5.62 µM
COc1ccccc1C(=O)N1CCCC(n2cc(-c3nc(-c4ccccc4)no3)nn2)C1 (stereo unspecified) 4.47 µM
COc1ccc(CC(=O)N2CCC(Cc3nc(-c4ccccc4)no3)CC2)cc1OC 10 µM
O=C(c1ccc(F)cc1F)N1CCN(c2cc(-c3ccc(Cl)cc3)[nH]n2)CC1 14.1 µM
COc1cccc(NC(=O)Cn2c(N(C)Cc3ccccc3)nc(C)cc2=O)c1 10 µM
